# Screening data deposited in PubChem BioAssay by National Center for Advancing Translational Sciences (NCATS).
# Rab9 prom act = activates the Rab9 promoter | Huh7 Rab9 promoter-luciferase reporter, luminescence, 24 h | Potency, µM (top dose mostly 9.22 µM), for inactives: at the top dose activation, negative = inhibition, most hits filed as activators | 2.8% of 320,000 active; note: % of control where 0% means no effect; nearly all actives have a fitted effect of over 60% in size
#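 Luminescence from Amplite-detected luciferase (10 minutes, ambient) reports Rab9 promoter activation. Before that, stable Rab9-luciferase Huh7 cells (1500/well, reduced-serum OP-MEM I plus 10% FBS) were exposed to compound for 24 hours at 37C.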
# ELG1 genotoxic = genotoxicity induction in ELG1-luciferase HEK293T cells; HEK293T ELG1-luciferase reporter, luminescence, 16 h; Potency, µM (doses to about 46 µM), inactives show at the top dose activity change, positive = activation, actives largely listed as activators; 1.3% of 330,000 active; AID 504466; note: % of control where 0% means no effect; nearly all actives have a fitted effect of over 60% in size
#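 16 hr compound incubation (37 °C, 5% CO2) of HEK293T cells carrying luciferase-tagged ELG1; luciferase then measured by ONE-Glo luminescence after 30 min at RT.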
# Luc counter = blocks Kinase-Glo luciferase, a counter-screen artifact. Q27757. Kinase-Glo luciferase, ATP luminescence, 8 min. Potency, µM (titrated, usually from 38.3 µM), for the others: at the highest dose activity change, negative = inhibition, actives largely listed as inhibitors. 0.28% of 200,000 active. AID 1379; note: % is set by controls: 0 for no effect and ±100 for the full control effect; nearly all actives have a fitted effect of over 60% in size
#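 Light output from Kinase-Glo luciferase with luciferin and 10 uM ATP in 50 mM imidazole pH 7.2, KCl, MgCl2, Tween 20, BSA; compound pin-delivered, 8-min ambient incubation, then luminescence read.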
# NPC1 promoter act = activators of NPC1 promoter. AID 485313. Huh7 NPC1 promoter luciferase reporter, 24 h. 2.4% of 320,000 active. Potency, µM (top dose mostly 9.22 µM), inactives show at the highest dose activation, usual class: activators; note: % of control where 0% means no effect; nearly all actives have a fitted effect of over 60% in size
#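 Luminescence from an NPC1 promoter-driven luciferase reporter in stably transfected Huh7 cells was measured after 24 h compound treatment at 37 °C, followed by 10 min ambient incubation with luciferase detection reagent.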
# SMN2 splice enh = increases expression of the SMN2 splice variant; HEK293 SMN2-luciferase splicing reporter, luminescence, 30-36 h; Potency, µM (highest dose often 46.1 µM), inactives show at the highest dose activity change, positive = activation, actives largely listed as activators; 2.8% of 210,000 active; note: % of control where 0% means no effect; nearly all actives have a fitted effect of over 55% in size
#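 HEK293 cells carry an SMN2 […]–luciferase reporter in which exon 7 inclusion puts luciferase in frame. Cells were plated 10-12 h before compound addition, then incubated 30-36 h at 37C. ONE-Glo luminescence was read; sodium butyrate at 4.5 mM final served as control.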
# FLuc counter = inhibits or activates purified firefly luciferase, miR-21 counter-screen; purified FLuc, Km substrates, luminescence inhibition; Potency, µM (series often up to 57.5 µM), for the others: at the highest dose activity change, negative = inhibition, actives largely listed as inhibitors; 6.9% of 360,000 active;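 note: plate controls were vehicle for no effect and reference inhibitor for full effect; nearly all actives have a fitted effect of over 55% in size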
# Target sequence (P08659 whole entry, looked up): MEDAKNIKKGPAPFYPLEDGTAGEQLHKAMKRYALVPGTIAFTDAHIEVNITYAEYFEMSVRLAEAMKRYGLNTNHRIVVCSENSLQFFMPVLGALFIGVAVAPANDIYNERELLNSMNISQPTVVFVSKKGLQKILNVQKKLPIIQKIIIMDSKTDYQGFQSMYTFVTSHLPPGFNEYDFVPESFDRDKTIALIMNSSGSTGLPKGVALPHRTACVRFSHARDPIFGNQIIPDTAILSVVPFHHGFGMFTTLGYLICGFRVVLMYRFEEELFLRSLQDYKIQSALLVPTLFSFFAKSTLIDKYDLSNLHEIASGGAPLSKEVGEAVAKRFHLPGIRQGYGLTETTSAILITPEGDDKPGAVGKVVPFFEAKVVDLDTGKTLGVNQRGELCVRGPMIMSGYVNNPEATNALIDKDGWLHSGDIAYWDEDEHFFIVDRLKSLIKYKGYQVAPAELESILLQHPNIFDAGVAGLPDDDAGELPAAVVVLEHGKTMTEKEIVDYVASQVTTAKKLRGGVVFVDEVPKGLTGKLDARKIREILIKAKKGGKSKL
#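 Purified P. pyralis luciferase, 10 nM final, with Km-level 10 uM D-luciferin and 10 uM ATP in 50 mM Tris acetate pH 7.5, 10 mM Mg acetate, 0.01% Tween-20, 0.05% BSA; 6-point qHTS titration about 60 µM downward; luminescence read.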
# Active calls of the source: *; ? = inconclusive; . = no result shown; [ ] = dose if it differs, or a comment. In the library only some 7.5% were active in any assay of this set; here they are far more common. Calls come from the whole dose curve; as a rule, active = well fitted curve in the direction sought with a large enough effect; inconclusive = small, poorly fitted or top-dose-only effect, or another doubt; inactive = no such curve, though single readings can be large; an effect the other way counts as inactive or inconclusive. Potency is the fitted concentration of half-maximal effect.
SMILES,Rab9 prom act,ELG1 genotoxic,Luc counter,NPC1 promoter act,SMN2 splice enh,FLuc counter
CCc1ccccc1NC(=O)C1CCN(S(=O)(=O)c2ccc3[nH]c(=O)ccc3c2)CC1,.,.,.,.,.,-3%
COc1cc(NC(=O)CC2C(=O)N(c3cccc(C)c3)C(=O)N2Cc2ccco2)cc(OC)c1 (stereo unspecified),.,.,.,.,.,-10%
O=C(O)c1ccc(CNC(=O)c2ccc3c(c2)OCCO3)cc1,1%,9%,.,1%,.,?
COc1ccc2oc(C(=O)NCCN3CCOCC3)c(C)c2c1OC,2.2µM*,10µM*,.,2µM*,.,15µM*
Cc1[nH]n(C(N)=S)c(=O)c1N=Nc1cccc(C(F)(F)F)c1,19%[1.84 µM],5%,.,4µM*,.,9.5µM*
Cc1cc(C(=O)COc2ccc3ccc(=O)oc3c2)c(C)n1Cc1cccs1,12%,-2%,-1%,5%,-28%,?
COc1cccc(C2=CC(c3ccccc3F)n3c(nc4ccccc43)N2)c1 (stereo unspecified),.,.,.,.,.,12µM*
COC(=O)c1cccnc1-n1c(=O)c2cccnc2n(CC(=O)Nc2cccc(C)c2)c1=O,.,.,.,.,6%,-1%
COc1cc(/C=C/c2ccc3cccc(O)c3n2)ccc1O,3.2µM*,16µM*,.,?,.,6.7µM*
COc1cccc(-c2nc(-c3ccc(NC(=O)c4ccncc4)cc3)no2)c1,28%,1%,0%,3%,-67%,-9%
Cc1cc(C(=O)OCC(=O)c2ccc(Br)s2)c(C)o1,7%,3%,-1%,2%,6%,?
COc1cccc(-c2nn(-c3ccccc3)cc2/C=C\C(=O)c2cccs2)c1,-48%,-5%,-5%,-2%,-74%,7.6µM*
CCC(C(=O)O)n1nnc(-c2ccc(OCc3ccccc3)c(OC)c2)n1 (stereo unspecified),15%,-2%,.,-2%,.,6%
COC(=O)c1ccccc1NC(=O)Nc1nnc(N2CCCCC2C)s1 (stereo unspecified),-2%,1%,1%,1%,3%,4%
Cc1[nH]c(=O)[nH]c(=O)c1S(=O)(=O)Nc1cccc(Cl)c1C,.,.,.,.,-3%,-16%
CCOC(=O)Cc1c(C)nc2cc(-c3ccc(C)cc3)[nH]n2c1=O,27%,?,4%,18%,?,?
COc1ccc(NC(=O)C2CCCN(c3ncnc4c3nc3n4CCCCC3)C2)c(OC)c1 (stereo unspecified),.,.,.,.,.,-2%
COc1ccc2nc(SCC(=O)N3CC(=O)Nc4ccccc43)c(C#N)cc2c1,-12%,-9%,3%,-8%,11%,?
CCOC(=O)c1ccccc1NC(=O)CSc1nc2cn(CC)nc2c(=O)n1Cc1ccc(Cl)cc1,.,.,.,.,10%,-17%
CCc1ccc(C(=O)/C=C2\Sc3ccccc3NC2=O)cc1,-5%,11%,2%,-1%,.,13µM*
O=C(Nc1ccc(F)cc1)Nc1ccc2snnc2c1,.,.,.,.,8%,24µM*
Cc1ccc(CSc2nncn3c2cc2sccc23)cc1,.,.,.,.,.,0%
COC(=O)c1c(C)[nH]c(/C=N/Nc2ccccc2)c1C,13%,?,.,1%,.,11µM*
CCOc1ccccc1N(C)C(=O)Cn1cnc2onc(-c3ccc(F)cc3)c2c1=O,.,.,.,.,.,-12%
O=C(/C(C=Nc1ccc(F)cc1)=C(/O)c1ccco1)C(F)(F)F,24%,7.3µM*,-2%,2%,?,8.5µM*
SMILES,Rab9 prom act,ELG1 genotoxic,Luc counter,NPC1 promoter act,SMN2 splice enh,FLuc counter
CC(=O)n1cc(/C=N/NC(=O)c2ccccc2Cl)c2ccccc21,10%,8%,.,11%,.,19µM*
N=C1C(c2nc3ccccc3[nH]2)=C(O)CN1c1ccc(CC(=O)O)cc1,1%,0%,-4%,-4%,-11%,-19%
CCOc1ccc(C(=O)N2CC(=O)Nc3ccc(C)cc3C2c2ccc(F)cc2)cc1OCC (stereo unspecified),.,.,.,.,-4%,5%
CN1CCN(c2ccc(-c3ccnn3C(=O)Nc3ccccc3)cc2)CC1,3.5µM*,?,-8%,?,10µM*,17µM*
Cc1ccc(CN2CCC(CNC(=O)c3cc4ccc5cccnc5c4[nH]3)CC2)cc1,.,.,.,.,.,-2%
Clc1cccc(NCc2cn3cccnc3n2)c1,27%,15%,0%,23%,14%,-11%
O=c1c2sccc2n(Cc2cc(=O)n3ccccc3n2)c(=O)n1-c1cccc(C(F)(F)F)c1,.,.,.,.,-1%,-9%
Cc1cc(C)c2c(N)c(C(=O)NCC3CCCCC3)sc2n1,?,11µM*,-6%,?,11µM*,24µM*
CC(C)(C)c1ccc(/C=C2\SC(=O)N(CCNC(=O)c3cccc(S(=O)(=O)N4CCOCC4)c3)C2=O)cc1,0.89µM*,?,-2%,0.71µM*,-53%,0.54µM*
O=C(CCSc1ccc(Cl)cc1)N1CCCCCC1,3.5µM*,14%,-2%,?,7%,19µM*
O=C1NC(Cc2ccccc2)c2nc3cc(Cl)ccc3c(=O)n2-c2ccccc21 (stereo unspecified),.,-4%,.,.,.,.
O=C(CSc1nnc(SCc2ccc(Cl)cc2)s1)N/N=C/c1ccccc1C(=O)O,2%,0%,.,4%,.,11µM*
COC(=O)[C@@H](Cc1c[nH]c2ccccc12)NC(=O)c1cc(=O)[nH]c2ccccc12,2%,-4%,.,-1%,.,0%
COc1cc(/C=N/NC(=O)c2cccc(NC(=O)c3ccccc3)c2)ccc1O,20%,-8%,.,16%,.,9.5µM*
O=C1CC(c2ccccc2)CC(O)=C1C=Nc1ccc(Cl)cc1 (stereo unspecified),-7%,0%,-1%,-3%,-4%[1.84 µM],-10%
O=c1oc2ccccc2cc1-c1nc(-c2cccs2)cs1,16%,?,17%,10%,0%,?
CCN1CCN(Cc2ccc(NC(=O)Nc3ccc(SC)cc3)cc2)CC1,?,?,2%,29%,?,17µM*
Cc1oc(-c2ccccc2F)nc1CSCC(=O)NCc1ccccc1,.,.,.,.,-8%,-16%
COCCn1c(SCC(=O)Nc2ccc(F)c(Cl)c2)nc2c(oc3ccccc32)c1=O,.,.,.,.,-1%,-6%
COC(=O)/C=C/c1ccc(OC(=O)OC)c(OC(=O)OC)c1,-12%,10%,1%,-10%,14µM*,-20%
COc1ccc(N=C2C(=Nc3ccc(OC)cc3)N(c3ccc(N(C)C)cc3)C(=S)N2c2ccc(OC)cc2)cc1,-3%,10%,-3%,-2%,3%,1%
c1ccc(-n2ncc3c(NCc4ccccn4)ncnc32)cc1,20%,?,0%,20%,27%,?
COc1cc(/C=C(/NC(=O)c2ccccc2Cl)C(=O)O)cc(OC)c1OC,0%,0%,2%,7%,-13%,-2%
Cc1cccn2cc(-c3cc4ccccc4oc3=O)nc12,0.14µM*,0.82µM*,?,0.11µM*,.,0.19µM*
